In PubChem BioAssay (Tox21):
Values joined by “and” are separate entries in the source; they are usually repeats but may differ in a detail not shown here. Equal values may be shown once. Inconclusive results are not listed. A call without a number means that no potency is given here. Active and inactive are the calls of the source. Unless noted, the call rests on the fitted dose curve; in most records, active means well fitted curve in the direction sought with a large enough effect in the repeat runs; inconclusive means weak or mixed curves; inactive means no such curve, though single readings can be large; an effect the other way counts as inactive or inconclusive.

Legend:
[1] = qHTS assay to identify small molecule antagonists of the glucocorticoid receptor (GR) signaling pathway - cell viability counter screen (AID 720693); further: nearly all actives have a fitted effect of over 55% in size
[2] = qHTS assay for identifying genotoxic compounds that show differential cytotoxicity against isogenic chicken DT40 cell lines with known DNA damage response pathways - wild type cell line (AID 743012); further: nearly all actives have a fitted effect of over 60% in size; further: potency means the concentration at half of the fitted maximal effect
Procedure, shortened: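 CellTiter-Glo luminescence readout of viability in wild type DT40 cells after 40 h compound exposure at 37 C/5% CO2; 300 cells/well; reagent incubated 30 min at room temperature before reading.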

[3] = qHTS assay for identifying genotoxic compounds that show differential cytotoxicity against isogenic chicken DT40 cell lines with known DNA damage response pathways - Rev3 mutant cell line (AID 743014); further: nearly all actives have a fitted effect of over 55% in size; further: potency means the concentration at half of the fitted maximal effect
[4] = qHTS assay to identify small molecule antagonists of the androgen receptor (AR) signaling pathway - cell viability counter screen (AID 743033; further: nearly all actives have a fitted effect of over 45% in size)
[5] = qHTS assay to identify small molecule antagonists of the androgen receptor (AR) signaling pathway using the MDA cell line - cell viability counter screen (AID 743041; further: nearly all actives have a fitted effect of over 45% in size)
Procedure, shortened: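 Using the breast carcinoma line MDA-kb2 AR-luc, test chemicals were co-incubated with R1881 for 16 h; CellTiter-Fluor reagent, added at 15.5 h, provided a fluorescence measure of live cells.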

[6] = qHTS assay to identify small molecule antagonists of the thyroid receptor (TR) signaling pathway - cell viability counter screen (AID 743064); further: nearly all actives have a fitted effect of over 50% in size; further: potency means the concentration at half of the fitted maximal effect
Procedure, shortened: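 In-well cytotoxicity read by CellTiter-Fluor (30 min, 37 C) following 23.5 h exposure of GH3 cells bearing a TRE-luciferase sensor. Compounds were added alongside 1 nM (final) T3 to drive TR transactivation.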

[7] = qHTS assay to identify small molecule antagonists of the thyroid receptor (TR) signaling pathway (AID 743065); further: nearly all actives have a fitted effect of over 55% in size; further: potency means the concentration at half of the fitted maximal effect
Procedure, shortened: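 Antagonism measured as loss of luciferase signal in GH3 cells stably carrying a TRE-luciferase reporter, co-treated with compound and T3 (1 nM final) for 23.5 h at 37 C. Viability was read in the same well by CellTiter-Fluor.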

[8] = tested on: thyroid hormone receptor (rat, GH3 cells); assay: qHTS assay to identify small molecule agonists of the thyroid receptor (TR) signaling pathway (AID 743066; calls by dose curve)
[9] = target: Estrogen receptor (Homo sapiens) (UniProt P03372); assay: qHTS assay to identify small molecule antagonists of the estrogen receptor alpha (ER-alpha) signaling pathway (AID 743069; active means well fitted curve in the direction sought with a large enough effect in the signal ratio in the repeat runs, not every such curve was filed as active; the % refers to the signal ratio)
Chain of Estrogen receptor (Homo sapiens) (P03372 whole entry, looked up): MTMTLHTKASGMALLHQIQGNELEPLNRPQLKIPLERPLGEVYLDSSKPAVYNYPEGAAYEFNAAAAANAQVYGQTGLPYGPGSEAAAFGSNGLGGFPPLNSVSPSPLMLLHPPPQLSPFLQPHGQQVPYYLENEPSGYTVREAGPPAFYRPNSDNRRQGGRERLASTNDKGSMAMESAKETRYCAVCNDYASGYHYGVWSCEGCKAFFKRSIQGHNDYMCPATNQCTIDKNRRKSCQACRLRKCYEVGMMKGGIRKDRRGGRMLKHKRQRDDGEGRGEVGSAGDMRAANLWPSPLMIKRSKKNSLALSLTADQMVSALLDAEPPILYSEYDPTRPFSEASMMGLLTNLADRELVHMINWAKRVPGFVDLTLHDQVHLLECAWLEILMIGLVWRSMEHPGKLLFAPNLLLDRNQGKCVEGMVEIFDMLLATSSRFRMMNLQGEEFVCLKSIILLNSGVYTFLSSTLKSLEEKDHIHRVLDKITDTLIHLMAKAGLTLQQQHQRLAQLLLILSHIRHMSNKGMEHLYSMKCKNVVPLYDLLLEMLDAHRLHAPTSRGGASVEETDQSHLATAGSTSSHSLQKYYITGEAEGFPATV
Procedure, shortened: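 Fluorescence intensity from a beta-lactamase FRET substrate served as the read-out. Cells: HEK293 with stably integrated ER-alpha-UAS-bla reporter. Agonist 17beta-estradiol was co-added with compounds; incubation 18 hr at 37C, substrate 2 hr at room temperature.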

[10] = qHTS assay to identify small molecule antagonists of the estrogen receptor alpha (ER-alpha) signaling pathway - cell viability counter screen (AID 743074; calls by dose curve; further: nearly all actives have a fitted effect of over 45% in size)
[11] = target: Estrogen receptor (Homo sapiens) (UniProt P03372); assay: qHTS assay to identify small molecule agonists of the estrogen receptor alpha (ER-alpha) signaling pathway (AID 743075; calls by dose curve)
[12] = target: Estrogen receptor (Homo sapiens) (UniProt P03372); assay: qHTS assay to identify small molecule agonists of the estrogen receptor alpha (ER-alpha) signaling pathway using the BG1 cell line (AID 743079); further: nearly all actives have a fitted effect of over 20% in size; further: potency means the concentration at half of the fitted maximal effect
[13] = qHTS assay to identify small molecule antagonists of the estrogen receptor alpha (ER-alpha) signaling pathway using the BG1 cell line (AID 743080; calls by dose curve;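 further: BG1 cells stimulated with 17beta-estradiol alongside compound; series mostly up to about 70 µM; nearly all actives have a fitted effect of over 25% in size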)
Procedure, shortened: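 BG1Luc4E2, endogenous ER-alpha, 4xERE-luc; 5 d charcoal-stripped FBS, phenol red free; 24 h plating; cpd + 17beta-estradiol 21.5 h, 37 C/5% CO2; CellTiter-Fluor viability 30 min, then ONE-Glo luciferase 30 min RT.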

[14] = target: Aromatase (Homo sapiens) (UniProt P11511); assay: qHTS assay to identify aromatase inhibitors (AID 743083); further: series mostly up to about 70 µM; nearly all actives have a fitted effect of over 55% in size
Chain of Aromatase (Homo sapiens) (P11511 whole entry, looked up): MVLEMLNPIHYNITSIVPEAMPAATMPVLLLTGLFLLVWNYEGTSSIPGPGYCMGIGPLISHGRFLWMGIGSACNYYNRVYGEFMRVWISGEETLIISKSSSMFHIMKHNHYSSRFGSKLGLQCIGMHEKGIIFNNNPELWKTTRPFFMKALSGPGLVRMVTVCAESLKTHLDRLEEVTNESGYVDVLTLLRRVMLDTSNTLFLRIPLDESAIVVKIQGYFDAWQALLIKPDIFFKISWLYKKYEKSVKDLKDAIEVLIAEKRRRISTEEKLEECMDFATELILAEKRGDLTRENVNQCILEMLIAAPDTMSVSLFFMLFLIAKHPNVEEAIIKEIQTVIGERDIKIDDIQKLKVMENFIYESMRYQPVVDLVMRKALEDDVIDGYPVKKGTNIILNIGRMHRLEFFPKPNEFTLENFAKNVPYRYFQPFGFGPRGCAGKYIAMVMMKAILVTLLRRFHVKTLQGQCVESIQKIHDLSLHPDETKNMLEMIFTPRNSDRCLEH

[15] = qHTS assay for identifying genotoxic compounds that show differential cytotoxicity against isogenic chicken DT40 cell lines with known DNA damage response pathways - Rad54/Ku70 mutant cell line (AID 743015); further: nearly all actives have a fitted effect of over 60% in size; further: potency means the concentration at half of the fitted maximal effect
[16] = qHTS assay to identify small molecule antagonists of the estrogen receptor alpha (ER-alpha) signaling pathway using the BG1 cell line - cell viability counter screen (AID 743081);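 further: compound given together with 17beta-estradiol as the ER stimulus; series mostly up to about 70 µM; nearly all actives have a fitted effect of over 45% in size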
[17] = target: Androgen receptor (Homo sapiens) (UniProt P10275); assay: qHTS assay to identify small molecule antagonists of the androgen receptor (AR) signaling pathway (AID 743035; active means well fitted inhibition curve with a large enough effect in the signal ratio in the repeat runs, not every such curve was filed as active; the % refers to the signal ratio)
Chain of Androgen receptor (Homo sapiens) (P10275 whole entry, looked up): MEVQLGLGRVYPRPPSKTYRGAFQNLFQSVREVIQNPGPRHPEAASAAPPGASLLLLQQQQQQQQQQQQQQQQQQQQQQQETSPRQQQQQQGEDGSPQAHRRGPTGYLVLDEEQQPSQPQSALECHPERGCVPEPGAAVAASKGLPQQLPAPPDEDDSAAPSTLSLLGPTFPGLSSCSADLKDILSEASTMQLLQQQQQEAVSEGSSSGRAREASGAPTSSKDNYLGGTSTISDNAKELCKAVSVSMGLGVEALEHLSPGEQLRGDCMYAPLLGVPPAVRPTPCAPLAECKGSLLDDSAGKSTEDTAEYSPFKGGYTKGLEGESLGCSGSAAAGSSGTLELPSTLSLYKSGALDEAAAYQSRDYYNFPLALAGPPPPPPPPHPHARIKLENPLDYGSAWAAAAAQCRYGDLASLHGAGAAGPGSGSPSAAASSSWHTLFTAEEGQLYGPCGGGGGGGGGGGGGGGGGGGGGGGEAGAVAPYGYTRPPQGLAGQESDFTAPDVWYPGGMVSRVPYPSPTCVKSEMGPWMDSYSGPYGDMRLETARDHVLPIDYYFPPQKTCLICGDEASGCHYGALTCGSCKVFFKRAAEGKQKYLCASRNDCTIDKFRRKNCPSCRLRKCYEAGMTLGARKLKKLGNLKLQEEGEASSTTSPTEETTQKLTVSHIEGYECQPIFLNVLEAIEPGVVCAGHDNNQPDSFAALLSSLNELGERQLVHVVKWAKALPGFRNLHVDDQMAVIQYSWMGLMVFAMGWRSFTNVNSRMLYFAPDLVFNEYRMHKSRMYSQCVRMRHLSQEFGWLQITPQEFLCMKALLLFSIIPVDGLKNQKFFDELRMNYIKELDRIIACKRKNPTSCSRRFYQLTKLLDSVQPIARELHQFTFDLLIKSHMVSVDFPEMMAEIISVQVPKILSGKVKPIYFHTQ
Procedure, shortened: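 AR-bla HEK293 reporter cells; 4 h settle at 37C/5% CO2; compound + R1881 agonist, 16 h at 37C; LiveBLAzer B/G FRET substrate 2 h RT; fluorescence intensity read. qHTS format.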

[18] = target: Androgen receptor (Homo sapiens) (UniProt P10275); assay: qHTS assay to identify small molecule agonists of the androgen receptor (AR) signaling pathway (AID 743036; active means well fitted activation curve with a large enough effect in the signal ratio in the repeat runs, with a control signal flat, not every such curve was filed as active; the % refers to the signal ratio)
Procedure, shortened: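 Activation was read as beta-lactamase FRET signal from LiveBLAzer B/G substrate, added for 2 h at room temperature. Before that, GeneBLAzer AR-UAS-bla GripTite (HEK293) cells had 16 h compound exposure at 37C.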

[19] = target: Androgen receptor (Homo sapiens) (UniProt P10275); assay: qHTS assay to identify small molecule agonists of the androgen receptor (AR) signaling pathway using the MDA cell line (AID 743040; further: nearly all actives have a fitted effect of over 20% in size)
Procedure, shortened: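 Stable MMTV-luciferase reporter in MDA-kb2 cells; note the promoter carries GR as well as AR response elements. 16 h compound treatment, 37C, 0% CO2; ONE-Glo luminescence endpoint.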

[20] = target: Androgen receptor (Homo sapiens) (UniProt P10275); assay: qHTS assay to identify small molecule antagonists of the androgen receptor (AR) signaling pathway using the MDA cell line (AID 743042; further: nearly all actives have a fitted effect of over 55% in size)
Procedure, shortened: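 Antagonist mode: compounds plus R1881 agonist added to MDA-kb2 AR-luc cells, incubated 16 h at 37C. Luciferase reporter luminescence quantified, with multiplexed CellTiter-Fluor readout for cell viability.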

Row | Structure (SMILES) | outcome [1] | Potency [2] | Potency [3] | outcome [4] | Potency [5] | Potency [6] | Potency [7] | Potency [8] | Potency [9] | outcome [10] | Potency [11] | Potency [12] | Potency [13] | Potency [14] | Potency [15] | outcome [16] | Potency [17] | outcome [18] | Potency [19] | outcome [20]
1 | CCCCCC[C@@H](CCC)C(=O)O | inactive | inactive | inactive | inactive | inactive | inactive | inactive | inactive | inactive | inactive | inactive | inactive | inactive | inactive | – | – | – | – | – | –
2 | Cc1c(C)n(CCN(C)C)c2ccc(C(=O)OCCN(C)C)cc12 | inactive | 11.9 µM (active) | 7.5 µM (active) | inactive | inactive | 26.6 µM (active) | 21.1 µM (active) | inactive | inactive | inactive | inactive | – | – | inactive | – | – | – | – | – | –
3 | CCC(C)(C)C1CCC(OC)CC1 (stereo not given) | inactive | inactive | – | inactive | inactive | inactive | inactive | inactive | inactive | inactive | inactive | inactive | inactive | inactive | inactive | inactive | – | – | – | –
4 | CCCCOCC(C)OCC(C)O (stereo not given) | inactive | inactive | inactive | inactive | inactive | – | inactive | inactive | inactive | inactive | inactive | inactive | – | inactive | – | inactive | – | – | – | –
5 | O=C(O)/C=C/c1ccc(Cn2ccnc2)cc1 | inactive | inactive | – | inactive | inactive | inactive | – | – | – | inactive | – | – | – | inactive | inactive | inactive | – | – | – | –
6 | C=CCSCC1Nc2cc(Cl)c(S(N)(=O)=O)cc2S(=O)(=O)N1 (stereo not given) | inactive | inactive | – | inactive | inactive | inactive | inactive | inactive | – | inactive | – | – | – | inactive | inactive | inactive | – | – | – | –
7 | CC(C)(C)OC(=O)N1C[C@@H](F)C[C@H]1C(=O)O | inactive | inactive | inactive | inactive | inactive | inactive | inactive | inactive | inactive | inactive | inactive | inactive | – | inactive | – | inactive | – | – | – | –
8 | CC(C)COC(=O)c1ccccc1O | inactive | inactive | 24.3 µM (active) | inactive | inactive | – | inactive | inactive | inactive | inactive | inactive | inactive | – | – | – | inactive | – | – | – | –
9 | CC(C)(O)C(=O)c1ccc(OCCO)cc1 | inactive | inactive | inactive | inactive | inactive | – | inactive | inactive | inactive | – | inactive | inactive | – | inactive | – | inactive | – | – | – | –
10 | C[C@H]1O[C@@H](n2cc(F)c(=O)[nH]c2=O)[C@H](O)[C@@H]1O | inactive | 21.1 µM (active) | – | – | inactive | inactive | inactive | inactive | – | inactive | – | – | – | inactive | 23.7 µM (active) | inactive | – | – | – | –
11 | [O-][N+](=Nc1ccccc1)c1ccccc1 | inactive | inactive | inactive | inactive | inactive | inactive | inactive | inactive | inactive | inactive | inactive | 15 µM (active) and 54.5 µM (active) | – | inactive | – | inactive | – | – | – | –
12 | CC(C)(C)C(=O)/C=C/c1ccc(Cl)cc1 | inactive | inactive | – | inactive | inactive | inactive | inactive | inactive | inactive | inactive | inactive | inactive | – | inactive | – | inactive | – | – | – | –
13 | CCCC(C)C(=O)O (stereo not given) | inactive | inactive | inactive | inactive | inactive | inactive | inactive | inactive | inactive | inactive | inactive | inactive | – | inactive | – | inactive | – | – | – | –
14 | CCN1CCCC1CNC(=O)c1cc(S(N)(=O)=O)ccc1OC (stereo not given) | inactive | inactive | – | inactive | inactive | inactive | inactive | inactive | – | inactive | – | – | – | inactive | inactive | inactive | inactive | inactive | inactive | inactive
15 | c1cc(CN2CCCCC2)cc(OCCCNc2nc3ccccc3s2)c1 | inactive | 13.3 µM (active) | 29.8 µM (active) | inactive | inactive | – | 23.7 µM (active) | – | inactive | – | inactive | – | – | – | – | inactive | – | – | – | –
16 | Cc1cc(C)cc(OCC2CNC(=O)O2)c1 (stereo not given) | inactive | inactive | – | inactive | inactive | inactive | inactive | inactive | inactive | inactive | inactive | inactive | – | inactive | inactive | inactive | – | – | – | –
17 | COC(C(=O)O)c1ccccc1 (stereo not given) | inactive | inactive | inactive | inactive | inactive | inactive | inactive | inactive | – | – | – | – | – | inactive | – | inactive | – | – | – | –
18 | O=C(O)c1ccc[n+]([O-])c1 | inactive | inactive | – | inactive | inactive | inactive | inactive | inactive | inactive | inactive | inactive | inactive | inactive | inactive | inactive | inactive | inactive | inactive | inactive | inactive
